In paper PMC5540273 (PLoS ONE, 2017):

Tests used:
Conditions in all cases: concentration: 1 μM, replicates: in singlicate; n = 1
[1] = test system: T1, SNARK
T1 construct: gene NUAK2

[2] = test system: SNRK
[3] = test system: SRC
[4] = test system: SRMS
[5] = test system: SRPK1
[6] = test system: SRPK2
[7] = test system: SRPK3
[8] = test system: STK16
[9] = test system: STK33
[10] = test system: STK35
[11] = test system: STK36
[12] = test system: STK39
[13] = test system: SYK
[14] = test system: SgK110
[15] = test system: T2, TAK1
T2 construct: gene MAP3K7

[16] = test system: TAOK1
[17] = test system: TAOK2
[18] = test system: TAOK3
[19] = test system: TBK1
[20] = test system: TEC
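Note: KINOMEscan kinase panel screen.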

SMILES | %Inh [1] [%] | %Inh [2] [%] | %Inh [3] [%] | %Inh [4] [%] | %Inh [5] [%] | %Inh [6] [%] | %Inh [7] [%] | %Inh [8] [%] | %Inh [9] [%] | %Inh [10] [%] | %Inh [11] [%] | %Inh [12] [%] | %Inh [13] [%] | %Inh [14] [%] | %Inh [15] [%] | %Inh [16] [%] | %Inh [17] [%] | %Inh [18] [%] | %Inh [19] [%] | %Inh [20] [%]
CCn1c(-c2nonc2N)nc2c(-c3ccccc3)ncc(OCCCN)c21.O=C(O)C(F)(F)F.O=C(O)C(F)(F)F [GSK260205] | 0 | 57 | 0 | 0 | 22 | 0 | 0 | 0 | 0 | 0 | 0 | 7 | 19 | 0 | 0 | 0 | 0 | 0 | 5 | 0
Cn1cc(-c2ccc3c(c2)CCN3C(=O)Cc2cc(F)cc(C(F)(F)F)c2)c2c(N)ncnc21 [GSK2635225] | 10 | 0 | 29 | 0 | 18 | 0 | 2 | 20 | 0 | 0 | 19 | 0 | 27 | 0 | 39 | 0 | 0 | 0 | 21 | 0
Cc1ccc(NC(=O)c2cccc(N3CCCCC3)c2)cc1-c1ccc(C(=O)NCC2CC2)cc1 [GSK1917008] | 0 | 0 | 0 | 0 | 32 | 0 | 23 | 7 | 0 | 89 | 0 | 0 | 20 | 0 | 0 | 8 | 0 | 12 | 0 | 0
O=C(Nc1n[nH]c2nc(-c3ccccc3O)ccc12)C1CC1 [SB-711880] | 0 | 0 | 0 | 0 | 0 | 0 | 23 | 15 | 0 | 57 | 0 | 0 | 0 | 0 | 9 | 9 | 0 | 0 | 27 | 63
Cn1cc(-c2ccc3c(c2)CCN3C(=O)Cc2cc(F)cc(F)c2F)c2c(N)ncnc21 [GSK2634140] | 28 | 8 | 10 | 0 | 34 | 0 | 0 | 0 | 0 | 0 | 0 | 0 | 41 | 0 | 48 | 0 | 0 | 0 | 17 | 0
COc1ccc(C)c(Nc2ccnc(Nc3ccc(-c4cnc[nH]4)cc3)n2)c1.Cl [GW784041] | 0 | 0 | 86 | 0 | 32 | 0 | 30 | 15 | 0 | 12 | 36 | 0 | 16 | 0 | 0 | 0 | 3 | 0 | 49 | 7
